SW480 rereplic: inducers of DNA re-replication in SW480 colon cancer cells | SW480 DNA re-replication, Hoechst DNA content imaging, 48 h | Potency, µM (series often up to 46.1 µM), without a hit: at the highest dose re-replication activation, usual class: activators | 340,000 compounds, 1.8% hits | AID 624297; further: % of control where 0% means no effect; nearly all actives have a fitted effect of over 55% in size
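Per well, 250 cells were exposed to pinned compound for 48 hr. Nuclear DNA was visualised with Hoechst (40 min, 37 C) and total object intensity recorded by fluorescence scanning.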
HT1080-NT tox: kills 2HG-producing HT-1080-NT fibrosarcoma cells; HT-1080-NT fibrosarcoma viability, CellTiter-Glo ATP luminescence, 48 h; Potency, µM (series often up to 46.1 µM), without a hit: top-dose activity, negative = less viability, actives largely listed as cytotoxic; 360,000 compounds, 1.6% hits; AID 686970;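 further: NT is the 2HG producing partner of a matched IDH1 knockdown line; 0% = DMSO-treated cells and -100% = media-only wells without cells; nearly all actives have a fitted effect of over 55% in size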
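Viability by CellTiter-Glo luminescence after 48 h compound exposure at 37C of HT-1080-NT cells (750/well, RPMI, 5% FBS). % activity scaled between DMSO wells and medium-only wells, then curve-fitted and categorized by curve class.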
KB-3-1 cytotox: kills parental KB-3-1 adenocarcinoma cells; KB-3-1 viability, CellTiter-Glo ATP luminescence, 72 h; 400,000 compounds, 1.4% hits; Potency, µM (series often up to 46.1 µM), most hits filed as cytotoxic; AID 1347075; further: on the % scale 0 is the no-effect control and ±100 the full control effect; nearly all actives have a fitted effect of over 60% in size
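KB-3-1 cells, DMEM (no phenol red) + 10% FBS; compound by pin transfer, 72 h, 37 °C. Readout: CellTiter-Glo luminescence after 10 min. Data normalized, curve-fitted.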
HT1080 IDH1KD tx: HT-1080 IDH1 knockdown cell toxicity (counter line); HT-1080 IDH1 knockdown viability, ATP luminescence, 48 h; AID 686971; Potency, µM (titrated, usually from 46.1 µM), for the others: at the highest dose activity, negative = toxicity, usual class: cytotoxic; 360,000 compounds, 2% hits;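 further: 0% = DMSO wells and -100% = cell-free medium wells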
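In this qHTS, HT-1080 cells depleted of IDH1 are exposed for 48 h at 37 °C to compound titrations. Toxicity is scored from CellTiter-Glo luminescence, with DMSO as full viability and medium alone as none.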
MCF10A rerep: DNA re-replication induction in MCF 10a cells; MCF 10A DNA re-replication, Hoechst nuclear intensity, 48 h; Potency, µM (series often up to 46.1 µM), for the others: top-dose activity, positive = re-replication, usual class: activators; 350,000 compounds, 2.9% hits; AID 624296; further: % of control where 0% means no effect; nearly all actives have a fitted effect of over 50% in size
KB-V1 MDR tox: KB-V1 MDR subline cytotoxicity; Potency, µM (titrated, usually from 46.1 µM), hits mostly cytotoxic; 400,000 compounds, 3.4% hits; AID 1347076; KB-V1 MDR cells viability, CellTiter-Glo, 72 h; further: on the % scale 0 is the no-effect control and ±100 the full control effect; nearly all actives have a fitted effect of over 60% in size
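KB-V1 cells (P-gp-expressing MDR subline of KB-3-1) in phenol-red-free DMEM with 10% FBS were exposed to library compounds over a concentration series for 72 h at 37 degrees C. Viability read by CellTiter-Glo luminescence; concentration-effect curves fitted after normalization.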
Starred values were filed as active, the others as inactive. Most compounds without a hit are left out; they make up all but 7.9% or so of the library. The call rests on the fitted dose curve; in most records, active means well fitted curve in the direction sought with a large enough effect; inconclusive means small, poorly fitted or top-dose-only effect, or another doubt; inactive means no such curve, though single readings can be large; an effect the other way counts as inactive or inconclusive. Potency means the concentration at half of the fitted maximal effect.

`COc1ccccc1NC(=O)O/N=C(\N)c1ccccc1` gave SW480 rereplic 11.6µM*, HT1080-NT tox 3.6%, KB-3-1 cytotox inactive, HT1080 IDH1KD tx inconclusive, MCF10A rerep inconclusive and KB-V1 MDR tox inactive.
CCOC(=O)c1scc(-c2ccccc2)c1S(=O)(=O)Nc1ccccc1OC was read as KB-3-1 cytotox inactive and KB-V1 MDR tox inconclusive.
For COc1ccccc1NC(=O)c1sc2nc3n(c(=O)c2c1C)N=C(c1cccc(Br)c1)CS3 the results were KB-3-1 cytotox inactive and KB-V1 MDR tox inactive.
Screening CCOC(=O)c1ccc(/C=C2/C=C(c3ccccc3)N(c3ccc(Cl)c(C(=O)O)c3)C2=O)cc1 returned SW480 rereplic 9.9%, HT1080-NT tox 25.9µM*, KB-3-1 cytotox inconclusive, HT1080 IDH1KD tx 9.2µM*, MCF10A rerep 20.6µM* and KB-V1 MDR tox inactive.
For Cc1cc(C)c2nc3sc(C(=O)N4CCOCC4)c(N)c3cc2c1 the results were SW480 rereplic inconclusive, HT1080-NT tox 0.206µM*, KB-3-1 cytotox 0.259µM*, HT1080 IDH1KD tx 0.0517µM*, MCF10A rerep inconclusive and KB-V1 MDR tox inconclusive.
Screening CCc1cc(OCCCCNCc2ccccc2)ccc1Cl returned SW480 rereplic inconclusive, HT1080-NT tox 23.1µM*, KB-3-1 cytotox inconclusive, HT1080 IDH1KD tx inconclusive, MCF10A rerep inconclusive and KB-V1 MDR tox inconclusive.
For COC(=O)[C@@]1(Cc2ccc(F)cc2)[C@H]2c3cc(C(=O)N4CCCC4)n(CCF)c3C[C@H]2CN1C(=O)c1ccccc1 the results were HT1080-NT tox inconclusive, KB-3-1 cytotox inconclusive, HT1080 IDH1KD tx -13.9% and KB-V1 MDR tox inconclusive.
`COc1ccc(C(=O)O/N=C(\N)Cc2ccc([N+](=O)[O-])cc2)c(OC)c1` gave SW480 rereplic -43.3%, HT1080-NT tox inconclusive, KB-3-1 cytotox inactive, HT1080 IDH1KD tx 18.4µM*, MCF10A rerep 23.2% and KB-V1 MDR tox inconclusive.
Screening CCOC(=O)CNC(=O)CSc1ncnc2c1cnn2Cc1ccccc1 returned SW480 rereplic 2.7%, HT1080-NT tox inconclusive, KB-3-1 cytotox inconclusive, HT1080 IDH1KD tx 18.4µM*, MCF10A rerep 13.8% and KB-V1 MDR tox inactive.
CCOC(=O)CCC(=O)Nc1nnc2n1CCS2 was read as KB-3-1 cytotox inactive and KB-V1 MDR tox inactive.
O=C1Cc2ccccc2C(c2ccc(Cl)cc2)N1 (stereo not given) was read as SW480 rereplic -2.2%, HT1080-NT tox -8.3%, KB-3-1 cytotox inactive, HT1080 IDH1KD tx -22.6%, MCF10A rerep inconclusive and KB-V1 MDR tox inactive.
`COc1cc(Cl)c(CNC[C@H]2O[C@@H](n3cnc4c(=O)[nH]c(N)nc43)[C@H](O)[C@@H]2O)c(Cl)c1O` gave HT1080-NT tox 19.9%, KB-3-1 cytotox inactive, HT1080 IDH1KD tx 27.0% and KB-V1 MDR tox inactive.
Cc1cccc(CN2CCc3c(OCC(=O)N4CCCc5ccccc54)cccc3C2=O)c1 was read as SW480 rereplic 18.7%, HT1080-NT tox inconclusive, KB-3-1 cytotox 16.4µM*, HT1080 IDH1KD tx inconclusive, MCF10A rerep inconclusive and KB-V1 MDR tox inconclusive.
`O=C(Nc1ccc(F)c(S(=O)(=O)N2CCOCC2)c1)C1CCCCC1` gave SW480 rereplic -0.9%, HT1080-NT tox 8.1%, KB-3-1 cytotox inactive, HT1080 IDH1KD tx 11.1%, MCF10A rerep 11.0% and KB-V1 MDR tox 18.4µM*.
Cc1ccc(-c2nn3c(C)nnc3s2)cc1NC(=O)c1ccc(Br)o1 was read as SW480 rereplic 0.3%, HT1080-NT tox 5.5%, KB-3-1 cytotox inactive, HT1080 IDH1KD tx 5.4%, MCF10A rerep 0.0% and KB-V1 MDR tox inactive.

Bioassay records deposited in PubChem by National Center for Advancing Translational Sciences (NCATS).
